Reference: PubChem BioAssay AID651768 (National Center for Advancing Translational Sciences (NCATS), 2012)
Out of some 360,000 compounds screened, about 1,700 (0.47%) were called active. About 2% were inconclusive and are not listed. Shown is part of a subset that was picked to be rich in actives. Values without a mark were called inactive. Calls follow the shape of the dose curve; as a rule, active = well fitted inhibition curve with a large enough effect; inconclusive = small, poorly fitted or top-dose-only effect; inactive = no such curve, though single readings can be large or run the other way.

Biological target: Bifunctional 3'-5' exonuclease/ATP-dependent helicase WRN (Homo sapiens) (UniProt Q14191)
Assay: qHTS for Inhibitors of WRN Helicase; also: nearly all actives have a fitted effect of over 55% in size
Conditions: WRN helicase unwinding, fluorescent forked duplex, kinetic; series mostly up to 114 µM; activity change, negative = inhibition: at the top concentration
Source text: Inhibition of DNA repair is proposed as a strategy for combating cancer. Synthetic lethality is an approach that exploits preexisting DNA repair deficiencies in certain tumors to develop inhibitors of DNA repair pathways that compensate for the tumor-associated DNA repair deficiency. Because helicases play critical roles in the DNA damage response and in DNA repair, particularly in actively dividing and replicating cells, characterization of synthetic lethal relationships of DNA helicases may be of value in developing improved anticancer treatment strategies; moreover, small molecules that specifically target a given DNA helicase may be useful for understanding its role in cellular nucleic acid metabolism. The goal of this project is to identify small molecule, non-covalent chemical inhibitors of the Werner syndrome (WS) helicase (WRN), which plays an important role in cell proliferation, the replication stress response, and DNA repair. […] The WRN gene product that is defective in the chromosomal instability disorder has DNA helicase and exonuclease activities and interacts with a number of nuclear proteins to maintain genomic stability. We will employ an optimized high-throughput screening assay that utilizes a fluorescence intensity modulation scheme with a fluorophore and quencher positioned near one another within a duplex deoxyoligonucleotide that contains a single forked structure. After a high-throughput screen of the ~350,000-member Molecular Libraries Small Molecule Repository (MLSMR) collection, followed by data analysis and hit selection, a panel of confirmatory, as well as secondary and ternary, assays will be employed to identify high-confidence WRN inhibitors. Structure-activity relationships will be investigated for the top candidate inhibitor series through medchem expansion. These are the results of the primary screening campaign against the MLSMR. NIH Chemical Genomics Center [NCGC] NIH Molecular Libraries Probe Centers Network [MLPCN] MLPCN Grant: MH096530 Assay Submitter (PI): Robert Brosh, National Institute of Aging
Three muL of reagents (buffer in columns 3 and 4 as negative controls; WRN at 20 nM final concentration in columns 1 and 2 as positive controls; columns 5-48 as test reactions) will be dispensed into a 1536-well Greiner black plate via solenoid-valve based nanoliter dispensers. Compounds (23 nL each in columns 5-48) and control (23 nL each in column 2 as dose-response) will be transferred via a Kalypsys pintool equipped with a 1536-pin array. Plates will be incubated for 15 min at room temperature, and then 1 µL of substrate (100 nM forked duplex oligonucleotide and 2 mM ATP final concentrations) will be added to start reaction, and plate will be transferred into a ViewLux high-throughput CCD imager where reaction progress is measured in kinetic mode using standard red-fluorescence optics (excitation filter 525 nm, emission filter 598 nm).
% is scaled to controls: 0 for no effect and ±100 for the full control effect; potency is read from the fitted curve at half-maximal effect.

Chain of Bifunctional 3'-5' exonuclease/ATP-dependent helicase WRN (Homo sapiens) (Q14191 whole entry, looked up): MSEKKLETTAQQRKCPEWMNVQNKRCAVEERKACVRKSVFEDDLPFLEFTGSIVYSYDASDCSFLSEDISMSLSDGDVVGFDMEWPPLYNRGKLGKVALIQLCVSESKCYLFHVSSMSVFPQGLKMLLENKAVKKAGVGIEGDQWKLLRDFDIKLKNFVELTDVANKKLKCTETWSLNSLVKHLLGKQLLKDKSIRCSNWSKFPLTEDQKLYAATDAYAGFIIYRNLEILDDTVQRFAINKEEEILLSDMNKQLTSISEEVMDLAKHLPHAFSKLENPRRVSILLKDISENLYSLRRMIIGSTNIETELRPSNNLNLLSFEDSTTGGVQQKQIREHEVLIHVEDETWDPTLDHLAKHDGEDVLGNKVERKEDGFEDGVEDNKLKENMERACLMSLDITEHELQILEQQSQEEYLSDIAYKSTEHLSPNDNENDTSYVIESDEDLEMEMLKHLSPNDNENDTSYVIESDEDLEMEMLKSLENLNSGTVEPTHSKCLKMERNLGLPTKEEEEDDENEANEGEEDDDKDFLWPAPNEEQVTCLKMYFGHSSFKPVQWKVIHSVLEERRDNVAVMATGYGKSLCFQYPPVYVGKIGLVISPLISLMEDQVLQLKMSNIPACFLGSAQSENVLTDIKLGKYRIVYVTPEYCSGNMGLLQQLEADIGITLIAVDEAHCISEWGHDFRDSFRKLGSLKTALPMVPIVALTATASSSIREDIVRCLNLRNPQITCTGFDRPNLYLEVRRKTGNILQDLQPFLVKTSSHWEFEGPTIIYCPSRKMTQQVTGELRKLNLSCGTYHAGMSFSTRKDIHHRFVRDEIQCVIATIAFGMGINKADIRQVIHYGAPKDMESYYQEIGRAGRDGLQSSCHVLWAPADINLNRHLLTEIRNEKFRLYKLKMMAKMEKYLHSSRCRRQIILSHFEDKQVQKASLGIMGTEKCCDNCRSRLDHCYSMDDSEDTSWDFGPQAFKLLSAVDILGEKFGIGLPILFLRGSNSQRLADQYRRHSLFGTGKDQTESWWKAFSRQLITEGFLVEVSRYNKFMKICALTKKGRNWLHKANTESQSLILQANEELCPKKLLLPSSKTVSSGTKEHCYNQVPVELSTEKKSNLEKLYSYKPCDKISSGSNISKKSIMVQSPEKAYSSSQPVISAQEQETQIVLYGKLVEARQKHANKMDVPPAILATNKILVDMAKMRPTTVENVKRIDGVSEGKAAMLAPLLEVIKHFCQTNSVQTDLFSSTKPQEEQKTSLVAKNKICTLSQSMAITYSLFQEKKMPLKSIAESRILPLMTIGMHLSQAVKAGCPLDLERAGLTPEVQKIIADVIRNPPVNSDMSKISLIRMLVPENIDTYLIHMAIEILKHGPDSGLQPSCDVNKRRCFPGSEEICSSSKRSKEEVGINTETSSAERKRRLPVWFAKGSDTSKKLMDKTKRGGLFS

Point of comparison: `Cc1ccc(S(=O)(=O)NC[C@H]2O[C@@H](n3cnc4c(N)ncnc43)[C@H](O)[C@@H]2O)s1`, “activity change, negative = inhibition” value 1.49%. Against it:
- COc1ccc(CNC(=O)/C(C#N)=C/c2cccc(OC)c2OC)cc1 — lower, -7.89%
- Cc1ccc2c(NC(=O)C3CC3)cccc2n1 — higher, 3.45%
- CC(O)CN(Cc1ccc(Cl)cc1)CC(C)O (stereo not drawn) — lower, -5.28%
- CCC(C)CN1C(=O)CSCC1(C)C(=O)NCc1ccccc1 (stereo not drawn) — lower, -3.61%
- O=C(CSc1nnc(-c2ccncc2)o1)NCc1ccc(Cl)cc1 — lower, -4.04%
- CCOC(=O)N1CCC(N2Cc3cccc(C(=O)Nc4ccc(S(=O)(=O)N(CC)CC)cc4)c3C2=O)CC1 — lower, -22.4%
- CCCCn1c(SCc2ncc(-c3ccccc3)o2)nc2cc(S(N)(=O)=O)ccc21 — lower, -6.83%
- COc1ccc(N(CC(=O)NCCSCc2cccc(Cl)c2)S(C)(=O)=O)cc1 — higher, 1.93%
- COC(=O)c1ccc(C(NC(=O)OCc2ccccc2)/C(C)=C/[C@@H](C)C(=O)NCc2ccc(OC)c(OC)c2)cc1 (stereo partly drawn) — lower, -4.93%
- COc1cc(/C=C/C(=O)OCC(=O)NC(=O)NCc2ccccc2)ccc1OCC#N — lower, -4.86%
- COc1cccc(/C=N/NC(=O)C(=O)N2CCCC2)c1 — lower, -4.37%
- CC(NC(=O)C(=O)NN=C1CCC(C(C)(C)C)CC1)c1ccccc1 (stereo not drawn) — lower, -0.0663%
- CC(=O)Nc1cncc(-c2ccccc2CO)n1 — lower, -0.378%
- O=C(O)C1C2C=CC(C2)C1C(=O)N1CCN(CCO)CC1 (stereo not drawn) — lower, -16.9%
- C#CCOCCOCCOCCNc1nc(N2CCN(C(=O)[C@H](CO)n3cc([C@@H](N)C(C)C)nn3)CC2)nc(N2CCN(C(=O)[C@H](CCC(=O)O)n3cc([C@@H](N)[C@H](C)CC)nn3)CC2)n1 — lower, -2.38%
- C#CCOCCOCCOCCNc1nc(N2CCN(C(=O)C([C@@H](C)CC)n3cc(C(N)COC(=O)C(F)(F)F)nn3)CC2)nc(N2CCN(C(=O)[C@H](CCCCN)n3cc(C(N)CC(C)C)nn3)CC2)n1 (stereo partly drawn) — higher, 5.35%
- C#CCOCCOCCOCCNc1nc(N2CCN(C(=O)C(Cc3ccc(O)cc3)n3cc(C(N)CC(C)C)nn3)CC2)nc(N2CCN(C(=O)C(Cc3ccc(O)cc3)n3cc(C(N)C(C)CC)nn3)CC2)n1 (stereo not drawn) — lower, -5.12%
- C#CCOCCOCCOCCNc1nc(N2CCOCC2)nc(N2CCN(C(=O)[C@H](Cc3ccc(O)cc3)n3cc(CCO)nn3)CC2)n1 — higher, 2.23%
- C#CCOCCOCCOCCNc1nc(N2CCN(C(=O)[C@H](CCC(=O)O)n3cc(C(N)CO)nn3)CC2)nc(N2CCN(C(=O)[C@H](Cc3ccc(O)cc3)n3cc(C(N)[C@H](C)CC)nn3)CC2)n1 (stereo partly drawn) — higher, 9.57%
- C#CCOCCOCCOCCNc1nc(N2CCN(C(=O)[C@H](CCCCN)n3cc([C@@H](N)C(C)CC)nn3)CC2)nc(N2CCN(C(=O)[C@H](Cc3ccc(O)cc3)n3cc([C@@H](N)C(C)CC)nn3)CC2)n1 (stereo partly drawn) — lower, -8.56%

With `Cc1ccc(/C=C(\C#N)C(=O)Nc2cccc3ncccc23)o1` the Potency was 20 µM (active).
With `O=c1ccc2c(-c3ccccc3S(=O)(=O)O)c3ccc(O)c(O)c3oc-2c1O` the Potency was 0.212 µM (active).
For `COc1ccc2c(c1)c(=Cc1ccc(N(C)C)cc1)c1cc(-c3ccccc3)[n+](C)n12`, the Potency was 28.2 µM (active).
In the case of `COC(=O)c1ccc(COc2ccc(/C=C/C(=O)c3ccc(OC)c(CSCC(=O)O)c3)cc2OC)cc1`, the Potency was 44.7 µM (active).
In the case of `C#CCOCCOCCOCCNc1nc(N2CCN(C(=O)CCCCCCCCCCNC(=O)Cn3cc(CCCCCN)nn3)CC2)nc(N2CCN(C(=O)CCCCCCCCCCNC(=O)[C@H](CO)n3cc(CCCSC)nn3)CC2)n1`, the Potency was 31.6 µM (active).
For `C#CCOCCOCCOCCNc1nc(N2CCN(C(=O)CCCCCCCCCCNC(=O)[C@H](CCCCN)n3cc(C)nn3)CC2)nc(N2CCN(C(=O)CCCCCCCCCCNC(=O)[C@H](CO)n3cc(CCCSC)nn3)CC2)n1`, the Potency was 50.1 µM (active).
`C#CCOCCOCCOCCNc1nc(N2CCN(C(=O)CCCCCCCCCCNC(=O)[C@H]([C@@H](C)CC)n3cc(CCCCN=C(N)N)nn3)CC2)nc(N2CCN(C(=O)CCCCCCCCCCNC(=O)[C@H](CO)n3cc(CCCSC)nn3)CC2)n1` was tested, and the Potency was 25.1 µM (active).
